This note sets out measurements from the supplement of paper PMC10338343.

± gives the standard deviation. Over roughly 6,200 sequences, “pre-steady-state target cleavage rate” has its median near 0.29; the highest 2% begin near 2. Only a selection was taken, and the highest values are over-represented in it overall.

This assay relates to MIWI (PIWIL1) piRISC loaded with piRNA #1 (30 nt). Kind of assay: pre-steady-state target cleavage rate (min^-1); MIWI and MILI are mouse PIWI proteins and EfPiwi is from a freshwater sponge; tags in brackets are library labels; higher = faster piRNA-guided slicing of the target. The settings on record: guide: piRNA #1 5'p-UGAGGUAGUAGGUUGUAUAGUAUCCAGAGG; auxiliary factor: 500 nM mouse GTSF1. As for the experimental part: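 Cleave-'n-Seq: a library of target RNAs (target site embedded in constant flanks, ACAGCATTCCGCGTTAGTGATATCCG... 5' flank; DNA-blocked outside the site) at 0.1 nM was incubated with 1 nM active mouse MILI or MIWI piRISC (synthetic 5'-monophosphorylated piRNA guide) with or without 500 nM mouse GTSF1 at 33 °C for 1 min to 16 h. Uncleaved targets were sequenced and normalised to non-target controls, and the pooled three trials were fitted to a burst-and-steady-state model to give the pre-steady-state cleavage rate (min^-1; k3 is constrained to at most 1e-4). Sequence is the target site only; target names encode pairing extent (gX:gY) and contiguous / 1-mismatch / 2-mismatch / bulge geometry. Fits with R² ≤ 0 are excluded.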
GGACUGGUUACUAUACAACCUACUACCUCA: the “pre-steady-state target cleavage rate” value is 1.65 ± 0.13.
The figure for GCUCUGGAUACUAUACAACCUACUACCUAA is 1.83 ± 0.12.
The figure for GGACUGGAUAGUAUACAACCUUCUACCUCA is 0.575 ± 0.045.
With GGAGAGGAUACGUAUACAACCUACUACCUCA the figure was 0.484 ± 0.047; with CCUCUGGUUACUAUACAACCUACUACCUCA, 2.29 ± 0.13.
GGUCUGGUUACUUUACAACCUACUACCUCA: the “pre-steady-state target cleavage rate” value was 1.69 ± 0.13.
In the case of GCUCUGGAUACUAUACAACCUACUACUUCA, the “pre-steady-state target cleavage rate” value came to 2.26 ± 0.14.
With GCUCUGGAUACAUAUACAACCUACUACCUCA the figure was 1.54 ± 0.083; with GGUGUGCAUACUAUACAACCUACUACCUCA, 1.73 ± 0.1; with GGAGACCUAACUAUACUAGCUACUACCUCA, 0.0132 ± 0.006.
With GGAGAGGAUACUAUACAACCUACCACCUCA, the “pre-steady-state target cleavage rate” value amounted to 0.849 ± 0.049.
With GGAGACCUAAAUAUACAACCUACUACCUCA the figure was 0.106 ± 0.021; with GGUCUGGAUAGUAUACAUCCUACUACCUCA, 0.741 ± 0.083; with GCUCUGCAUUCUAUACAACCUACUACCUCA, 1.65 ± 0.11.
The figure for GGAGACCUAACUAUACAACCUUCUACCACA is 0.194 ± 0.026; for GCUCUGGAUACUAUAUAACCUACUACCUCA it is 1.79 ± 0.1; for GGUCUAGGAUACUAUACAACCUACUACCUCA it is 1.83 ± 0.1.
For GCUCUGGCUACUAUACAACCUACUACCUCA, the “pre-steady-state target cleavage rate” value was determined as 1.93 ± 0.099.
The figure for GGUCUGCAUACUAUACAACCUACUACCACA is 0.7 ± 0.07; for GCUCUCGAUACUUUACAACCUACUACCUCA it is 1.69 ± 0.11; for GGAGUGGUUACAAUACAACCUACUACCUCA it is 1.2 ± 0.079.
With GCUCUGGUUACAAUACAACCUACUACCUCA the figure was 1.98 ± 0.12.
For the sequence UCUCUGGAUACUAUACAACCUACUACCUCA, the “pre-steady-state target cleavage rate” value was determined as 2.04 ± 0.1.
For the sequence CCUCUGGAUACUUUACAACCUACUACCUGA, the “pre-steady-state target cleavage rate” value was 0.715 ± 0.1.
For the sequence GCUCUGGAUACUAUACAACCUAAUACCUCA, the “pre-steady-state target cleavage rate” value was 1.55 ± 0.12.
With GGAGACCUAACUUAUACAACCUACUACCUCA the figure was 0.23 ± 0.041; with GGUCUGGAUACUAUCCAACCUACUACCUCA, 1.96 ± 0.14; with GGAGACCUAUGUAUACCACCUACUACCUCA, 0.0149 ± 0.0026.
With CCUCUUGGAUACUAUACAACCUACUACCUCA, the “pre-steady-state target cleavage rate” value worked out at 2.3 ± 0.12.
Turning to CCUCUGCAUACUUUACAACCUACUACCUCA, the “pre-steady-state target cleavage rate” value worked out at 2.13 ± 0.15.
The figure for GGAGACCAUACUAUACAACCUACUACCUUCA is 1.59 ± 0.1; for GGAGUGCAUACUAUACAACCUACUACGUCA it is 0.629 ± 0.053.
CCUCUGGAUAGUAUACAACCUACUUCCUCA: the “pre-steady-state target cleavage rate” value was 0.21 ± 0.034.
Take GGUCUGGAUACUAUACAACCUACUACUUCA: the “pre-steady-state target cleavage rate” value was 1.32 ± 0.095.
The figure for GCUGUGCAUACUAUACAACCUACUACCUCA is 1.91 ± 0.12.
The figure for GGAGACCUUAGUAUACAACCUACAACCUCA is 0.0975 ± 0.018; for GGUCUGGAUACUAUAUAACCUACUACCUCA it is 1.86 ± 0.1.
As for GGAGACCUUACUAUACAACCUACUUCCUCA, the “pre-steady-state target cleavage rate” value was 0.399 ± 0.035.
With CCUCUCGAUACUAUACAACCUACUACCUCA, the “pre-steady-state target cleavage rate” value was 2.01 ± 0.12.
On to GGUUUGGAUACUAUACAACCUACUACCUCA, for which the “pre-steady-state target cleavage rate” value was determined as 1.81 ± 0.084.
The figure for CCUCUGGAUAGAAUACAACCUACUACCUCA is 1.24 ± 0.066; for GGACUGGAUACCUAUACAACCUACUACCUCA it is 1.15 ± 0.095.
The figure for CCUCUGGAUACUAUACAACCUAUUACCUCA is 2.07 ± 0.13; for GGUAUGGAUACUAUACAACCUACUACCUCA it is 1.88 ± 0.11; for CCUCUGGAUACUAUACAACCUACUUCCUCA it is 0.668 ± 0.053.
With GGUCUGGAUACUUAUCAACCUACUACCUCA the figure was 0.863 ± 0.11; with GGAGACCUUACUAUACAAGCUAGUACCUCA, 0.471 ± 0.033.
CCUGCUGGAUACUAUACAACCUACUACCUCA: the “pre-steady-state target cleavage rate” value was determined as 2.06 ± 0.12.
On to GGAGUGUGAUACUAUACAACCUACUACCUCA, for which the “pre-steady-state target cleavage rate” value was determined as 1.81 ± 0.1.
Turning to CCUCAGGAUACAAUACAACCUACUACCUCA, the “pre-steady-state target cleavage rate” value was 2.01 ± 0.12.
The figure for GGUCUGGAUAGUAUACAACCUACUACGUCA is 0.583 ± 0.055.
Consider GGACUGGAAACUUUACAACCUACUACCUCA, for which the “pre-steady-state target cleavage rate” value is 0.689 ± 0.076.
With CCUCUAGGAUACUAUACAACCUACUACCUCA the figure was 2.12 ± 0.12.
The figure for GGAGUGGAUACUAUACAACGUACUAGCUCA is 0.0857 ± 0.017; for GGAGACCUAUGUAUACAACCUACUCACCUCA it is 0.144 ± 0.027.
With GGAGACCUAUGUAUACAACCUACUACUCA the figure was 0.00349 ± 0.0019.
Turning to CCUCUCGAUACUAAACAACCUACUACCUCA, the “pre-steady-state target cleavage rate” value amounted to 2.13 ± 0.14.
For the sequence GGAGACCUAAGUAUUCAACCUACUACCUCA, the “pre-steady-state target cleavage rate” value was 0.00289 ± 0.0023.
With GGACUUGGAUACUAUACAACCUACUACCUCA, the “pre-steady-state target cleavage rate” value was found to be 1.78 ± 0.11.
Regarding CCUCUGGAUACUAUACAACCUACUACCCUCA, the “pre-steady-state target cleavage rate” value came out at 1.38 ± 0.097.
On to GGAGUCGGAUACUAUACAACCUACUACCUCA, for which the “pre-steady-state target cleavage rate” value stood at 1.45 ± 0.091.
GGAGACCUAUGUAUACAACCUACUACCUGCA: the “pre-steady-state target cleavage rate” value was 0.0855 ± 0.011.
With GCUGCUGGAUACUAUACAACCUACUACCUCA the figure was 2.01 ± 0.14; with CCUCUGGAAACUAUUCAACCUACUACCUCA, 2.02 ± 0.13.
Turning to GGUCUGGAUACUAUACAACCUUACUACCUCA, the “pre-steady-state target cleavage rate” value amounted to 0.00317 ± 0.0022.
With CCUCUGGAUACUAUACAACCUACAACCUCA, the “pre-steady-state target cleavage rate” value stood at 1.56 ± 0.1.
The figure for GCUUUGGAUACUAUACAACCUACUACCUCA is 1.91 ± 0.11.
The figure for GGAGUGGAUAGUAUUCAACCUACUACCUCA is 0.584 ± 0.064.
With GGAGACGAUACGUAUACAACCUACUACCUCA, the “pre-steady-state target cleavage rate” value came out at 1.4 ± 0.13.
With GGAGUGGAUUCUAAACAACCUACUACCUCA the figure was 0.994 ± 0.069.
With GCACUGGAUACUAUACAUCCUACUACCUCA the figure was 1.88 ± 0.096; with CCUCAGGAUACUAUACAACCUACUAGCUCA, 1.13 ± 0.056.
Regarding GGAGACGAUACAAUACAACCUACUACCUCA, the “pre-steady-state target cleavage rate” value was determined as 1.29 ± 0.097.
Turning to GGACUGGAUACUAUACAACUUACUACCUCA, the “pre-steady-state target cleavage rate” value is 0.518 ± 0.023.
